The test deals with Scedosporium aurantiacum CBS 136046. Put plainly: growth inhibition relative to DMSO control (OD600); higher = more antifungal activity, active = 80 or more; extreme values may be limits of the assay. The following applies: 5 µM; 72 h; 37 °C.

A number with no mark means an inactive call.
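Further: conidia screened in RPMI 1640 medium under 5% CO2, growth read by spectrophotometer, medium with 0.5% DMSO serving as the untreated reference.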

As to `NS(=O)(=O)c1ccc(NC(=O)NC(c2ccccc2)c2ccccc2)cc1`, the growth inhibition was 25.6%. Consider `O=C(NCc1ncc(C(F)(F)F)cc1Cl)c1c(Cl)cccc1Cl`, for which the growth inhibition was 0%.

`C[C@H](NC(=O)C(=O)Nc1ccccc1C(C)(C)C)C(=O)N[C@@H](CC(=O)O)C(=O)COc1c(F)c(F)cc(F)c1F`: the growth inhibition is 11.6%. For the molecule `CCc1nc2ccc(Cl)cn2c1C(=O)NCc1ccc(N2CCC(c3ccc(OC(F)(F)F)cc3)CC2)cc1`, the growth inhibition is 21.8%.

For the molecule `CCOC(=O)N[C@@H]1CC[C@@H]2[C@@H](C1)C[C@H]1C(=O)O[C@H](C)[C@H]1[C@H]2/C=C/c1ccc(-c2cccc(F)c2)cn1`, the growth inhibition was 44.3%.

For the molecule `CC[C@H](NC(=O)[C@H](C)NC)C(=O)N1C[C@@H](O)C[C@H]1Cc1c(-c2[nH]c3cc(F)ccc3c2C[C@@H]2C[C@H](O)CN2C(=O)[C@H](CC)NC(=O)[C@H](C)NC)[nH]c2cc(F)ccc12`, the growth inhibition was 6.5%. Take `CC(C)(C)NC(=O)[C@@H]1C[C@@H]2CCCC[C@@H]2CN1C[C@@H](O)[C@H](Cc1ccccc1)NC(=O)[C@H](CC(N)=O)NC(=O)c1ccc2ccccc2n1`: the growth inhibition is 15%. The figure for `O=c1cc(OCc2ccccc2)ccn1Cc1ccccc1` is 9.92%; for `Cc1ccn2c(C(=O)NCc3ccccc3)c(C)nc2c1` it is 34%; for `O=C(Nc1ccc(-c2ccccc2)cc1)C1=C(O)C(Cc2ccccc2)OC1=O` (configuration not stated) it is 45.3%. For the molecule `Clc1cc2nc(C3CCNCC3)n(Cc3ccc(CNCCc4c[nH]cn4)cc3)c2cc1Cl`, the growth inhibition was 16.1%. The figure for `CCN(CC)S(=O)(=O)c1ccc(Cl)c(C(=O)Nc2sc3c(c2C#N)CCCC3)c1` is 25.7%. For `N#CCN1C(=O)COc2cc(F)c(N3C(=O)c4ccccc4C3=O)cc21` the value was 0%. The figure for `Nc1ccc(-c2nc3cc(C(F)(F)F)ccc3n2C23CC4CC(CC(C4)C2)C3)cc1` is 27.1%. Consider `CC(C)Cn1c(=O)n(C)c(=O)c2c(-c3cncn3C)n(Cc3cccc4ccccc34)nc21`, for which the growth inhibition was 29%. The figure for `N#Cc1cc([N+](=O)[O-])ccc1Oc1ccccc1Cl` is 20.3%; for `CN1CCN(Cc2ccc(-c3cnc4[nH]cc(-c5ccc6[nH]ccc6c5)c4c3)cc2)CC1` it is 54.5%; for `O=c1[nH]c(=O)n(Cc2cccc(Oc3ccccc3)c2)cc1Nc1ccccc1` it is 12.7%. As to `c1ccc(-c2nnc3c4ccccc4c(N4CCNCC4)nn23)cc1`, the growth inhibition was 23.6%. `CC1(C)CC(NC(=O)C(=O)Nc2ccc(Cl)cc2)CC(C)(C)N1`: the growth inhibition was 8.43%. As to `Cc1cc(NS(=O)(=O)c2ccc(-c3ccc(F)cc3F)cc2)no1`, the growth inhibition is 11.5%.

As to `NC(=O)[C@@H]1CC[C@@H]2CN1C(=O)N2OS(=O)(=O)O`, the growth inhibition is 0%. For `CCOC(=O)Nc1cc(NC(C)CC(C)CN(CC)CC)c2nc(-c3ccccc3)c(-c3ccccc3)nc2n1` (configuration not stated) the value was 36.4%; for `O=C(O)/C=C/C=C/c1cccc(Oc2cc(Cl)cc(Cl)c2)c1`, 13.8%; for `CCCCOC(=O)Nc1cc2nc(C3CCCCC3)[nH]c2cc1N(CC)CC`, 39.7%. In the case of `CCNC(=O)Nc1cn2c(-c3ncc(CC)cn3)cc(-c3cccnc3)cc2n1`, the growth inhibition is 0%. As to `CC(C)(C)c1ccc(OCCn2nc(C(=O)O)c3ccccc3c2=O)cc1`, the growth inhibition was 16.2%. On to `Oc1cccc(C(Nc2nccs2)c2ccc3cccnc3c2O)c1` (configuration not stated), for which the growth inhibition was 5.56%.

In the case of `Nc1nnnn1CCOc1c2[nH]c3ccc(Cl)cc3c2cc2c1[nH]c1ccc(Cl)cc12`, the growth inhibition is 49.3%.

In the case of `O=C(c1cc(O)nc2ccccc12)N1CCN(c2ccccc2)CC1`, the growth inhibition is 5.66%. For the molecule `CCNC(=O)Nc1cc2c(-c3ccnc(C)c3)ccc(CNC(=O)OC)c2cn1`, the growth inhibition was 13.3%. In the case of `C[C@H]1[C@@H](c2cccc(C(F)(F)F)c2)OC(=O)N1C(=O)NCc1cncc2ccccc12`, the growth inhibition is 11.5%. For `O=C(/C=C/n1cnc(-c2cc(C(F)(F)F)cc(C(F)(F)F)c2)n1)NNc1cnccn1` the value was 26.3%; for `Cc1oncc1C(=O)Nc1ccc(C(F)(F)F)cc1`, 15.6%; for `CCCCCOc1ccc(/C=C2\Oc3c(ccc(O)c3O)C2=O)c(O)c1`, 1.85%. For `CS(=O)(=O)c1ccc(Oc2ccc(Cl)cc2)cc1` the value was 15.2%; for `O=C(CSc1nnc(Br)n1-c1ccc(C2CC2)c2ccccc12)Nc1ccc(C(=O)O)cc1Cl`, 18.4%.

With `O=c1cc(Nc2ccc3ccccc3c2)[nH]c(=O)[nH]1`, the growth inhibition was 0.738%.

In the case of `Clc1cc(Cl)c2c(c1)CCc1ccccc1C2n1ccnc1` (configuration not stated), the growth inhibition is 80.2% (active). `O=C(NCc1ccccc1Cl)c1cnc2ccccc2n1`: the growth inhibition is 10.6%. The figure for `CC[C@H]1OC(=O)[C@H](C)[C@@H](O[C@H]2C[C@@](C)(OC)[C@@H](O)[C@H](C)O2)[C@H](C)[C@@H](O[C@@H]2O[C@H](C)C[C@H](N(C)C)[C@H]2O)[C@](C)(O)C[C@@H](C)C(=O)[C@H](C)[C@@H](O)[C@]1(C)O` is 0.273%. For `COc1ccc(NS(=O)(=O)c2ccc(Cl)s2)cn1` the value was 11.2%; for `O=C(Nc1ccccc1)N(Cc1cc(Br)ccc1O)c1ccc(F)cc1`, 40.7%. The figure for `CCc1cc(Nc2cc(=O)n(CCN3CCN(C(=O)c4ccccc4)CC3)c(=O)[nH]2)ccc1C` is 0%.

As for `CCc1cc(O)c(Oc2cccnc2N)cc1F`, the growth inhibition was 12.4%. For `CN(C)CCCNC(=O)c1ccc(-c2cc(O)c3ncccc3c2)cc1` the value was 11.4%. For `COC1CC2CCC(C)C(O)(O2)C(=O)C(=O)N2CCCCC2C(=O)OC(C(C)CC2CCC(OCCO)C(OC)C2)CC(=O)C(C)/C=C(\C)C(O)C(OC)C(=O)C(C)CC(C)/C=C/C=C/C=C/1C` (configuration not stated) the value was 10.9%. Turning to `Cn1cc(NC(=O)c2cc(NC(=O)c3ccc(/C=C/c4cnc5ccccc5c4)cc3)cn2C)cc1C(=O)NCCN1CCOCC1`, the growth inhibition is 0%. For `CC[C@@]1(O)C(=O)OCc2c1cc1n(c2=O)Cc2cc3c([N+](=O)[O-])cccc3nc2-1` the value was 22.2%; for `CCCCC(CC)CNC(=N)NC(=N)NCCCCCCNC(=N)NC(=N)NCC(CC)CCCC` (configuration not stated), 85% (active); for `NC(=O)C(c1ccccc1)(c1ccccc1)[C@H]1CCCN(CCc2ccc3c(c2)CCO3)C1`, 13.5%. With `Clc1ccc(COC(Cn2ccnc2)c2ccc(Cl)cc2Cl)c(Cl)c1` (configuration not stated), the growth inhibition is 80.6% (active).

Turning to `CC(C)c1cc2c(cc1S(=O)(=O)O)[C@@]1(C)CCC[C@@](C)(C(=O)O)[C@@H]1CC2`, the growth inhibition is 30%.

On to `O=C(O)C[C@H]1CC[C@H](c2ccc(-c3ccc(Nc4ccc(C(F)(F)F)nc4)cn3)cc2)CC1`, for which the growth inhibition is 12.5%. For `OB1OCc2c1ccc(Cl)c2F` the value was 0.00748%; for `CO[C@@]1(NC(=O)Cc2cccs2)C(=O)N2C(C(=O)O)=C(COC(N)=O)CS[C@@H]21`, 20.8%. The figure for `CC(C)(C)c1cc(C(=O)/C(C#N)=N/Nc2cccc(Cl)c2)no1` is 35.3%; for `O[C@@](Cn1cnnn1)(c1ccc(F)cc1F)C(F)(F)c1ccc(-c2ccc(OCC(F)(F)F)cc2)cn1` it is 47.1%; for `C[C@H]1CC[C@@]2(O)C(C)(C)[C@@H]3CC[C@@]2(C)[C@H]1C3` it is 12.7%. For `O=C(O)CSc1cc(NS(=O)(=O)c2cccc3cccnc23)c2ccccc2c1O` the value was 20.8%; for `O=c1cc(NCCCN[C@@H]2CCOc3c(Br)cc(Br)cc32)[nH]c2ccsc12`, 17.3%. In the case of `CCCCc1ccc(S(=O)(=O)Nc2cc(C)on2)cc1`, the growth inhibition was 2.13%. As to `Cc1cc(C)n(O)c(=O)c1`, the growth inhibition was 0.961%.

As to `O=C(O)c1ccc(-n2nc(-c3ccccc3O)nc2-c2ccccc2O)cc1`, the growth inhibition is 0.0499%. The figure for `O=C(c1ccccc1)N1CCN(c2ccccc2NC(=O)C(Cl)(Cl)Cl)CC1` is 33.8%; for `O=[N+]([O-])c1cn(Cc2nc(O)nc(O)c2Br)cn1` it is 20.5%. Take `Cc1cc(CCOc2c(C)cc(-c3nnn(C)n3)cc2C)on1`: the growth inhibition is 3.61%. In the case of `NC(=O)c1nccn([C@@H]2O[C@H](CO)[C@@H](O)[C@H]2O)c1=O`, the growth inhibition was 2%. The figure for `Cc1cccc(CC(=O)N[C@H]2CCOC2=O)c1` is 16.6%. Consider `Nc1nc(NC2Cc3ccc(F)cc3C2)nc(N2CCCCC2)n1` (configuration not stated), for which the growth inhibition was 45.3%.

For `COc1ccc(NC(=O)c2cc3ccccn3n2)cc1`, the growth inhibition was 36.8%. For `CC(N)C12CC3CC(CC(C3)C1)C2` (configuration not stated) the value was 10.8%.

`Nc1nc2c(ncn2/C=C2/CC2(CO)CO)c(=O)[nH]1`: the growth inhibition was 1.28%. For `O=C(NNC(=S)Nc1ccc(Cl)cc1)c1ccncc1` the value was 10.8%; for `Fc1ccc2c(/C=C/c3cccnc3)c[nH]c2c1`, 5.3%. With `CC(C)(C)NC(=O)N[C@H](C(=O)N1C[C@H]2[C@@H]([C@H]1C(=O)NC(CC1CCC1)C(=O)C(N)=O)C2(C)C)C(C)(C)C` (some centres not stated), the growth inhibition is 10.8%. The figure for `Cn1c2ccccc2c(=O)c2c(O)cccc21` is 6.84%.

These data come from the supplement of paper PMC9897528.
